The values that follow come from PubChem BioAssay.

Active and inactive are the calls of the source.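 Rule for the calls, unless noted: active = inhibition at or above 50% at 10 µM; inactive = inhibition below 50%.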

The nature of assay [1]: inhibitors of TNFa-induced NFkB p65 translocation, primary screen, imaging, HUVEC, MLSMR starter and 10KST1 sets (AID 438;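 active = inhibition above 20% together with a positive visual image hit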;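 note: compound added about 3h40 before a 20 min TNFalpha stimulation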;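 for inhibition: signal is the nuclear over cytoplasmic p65 intensity ratio per well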). As to conditions: HUVEC TNFa-induced p65 nuclear translocation; cell count: measured here: nuclei count (cytotoxicity indicator), at 2.08 µM; inhibition: at 2 µM, stronger effect = higher value, 0% TNFa-plus-vehicle, 100% no-TNFa wells.
Assay [2] is described as follows: inhibitors of mutant huntingtin aggregation, primary screen, imaging, exon1htt(103Q)mCFP cells, high-content imaging (AID 483;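 active = visual image review flags a hit and inhibition of aggregation exceeds 20%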;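 note: compound exposure lasted 3 days before fixation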;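 for nuclei count: percent of the per-plate median nuclei count of sample wells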). As to conditions: exon1htt(103Q)mCFP cell line, aggregate imaging, at 2 µM; inhibition of aggregation: stronger effect = higher value; nuclei count: measured here: cell count, toxicity.
A short description of assay [3]: inhibitors of E-selectin induction by TNFa, primary screen, imaging, HUVEC, immunofluorescence, MLSMR starter and 10KST1 sets (AID 487;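 active = visually confirmed hit in the image check and inhibition above 20%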;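 for inhibition: signal is fraction of cell area covered by stained E-selectin grains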;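 for nuclei count: 100% = median nuclei count of all wells on the same plate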). As to conditions: HUVEC TNFalpha-induced E-selectin immunofluorescence imaging, at 2 µM; inhibition: stronger effect = higher value; nuclei count: measured here: cell number, toxicity.
Assay [4] addresses Voltage-gated potassium channel subunit beta-2 (Rattus norvegicus) (UniProt P62483). Nature of the assay: KvBeta enzyme negative modulators, primary screen, biochemical, NADPH fluorescence (AID 622;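 active = fluorescence slope higher than the sample average by over 3 SD, cut at about -0.22 in these data, passing the limit was not always enough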;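 note: slope of raw intensity against log time taken from 70 to 1610 s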). As to conditions: recombinant KvBeta, 4-cyanobenzaldehyde reduction, at 10 µM, stronger effect = higher value.
The target is the same in assay [5]. Nature of the assay: KvBeta positive modulators, primary screen, biochemical, NADPH fluorescence (AID 623;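 active = NADPH fluorescence slope more negative than the mean of all samples by about 3 SD, 99.7% confidence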;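 note: fluorescence intensity change per second fitted from 20 to 320 s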). As to conditions: Recombinant KvBeta, NADPH fluorescence decrease slope, 10 min; at 10 µM; stronger effect = lower value.
The target of assay [6] is Alpha-2C adrenergic receptor (Homo sapiens) (UniProt P18825). Briefly: modulators of alpha2C/GIRK thallium flux, primary screen, cell-based, HEK293 alpha2C/GIRK1/2 (AID 624;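 active = fluorescence slope after compound addition differing from the mean of all screened samples at 99.7% confidence, in either direction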;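 note: slope of fluorescence ratio to pre-addition baseline per second over 15 to 24 s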). As to conditions: thallium flux BTC fluorescence, at 10 µM, actives lie on both sides.
A short description of assay [7]: inhibitors of Sendai virus-induced IRF3 signaling, primary screen, TLR/RLR signaling modifier project, cell-based, Sendai virus stimulus, luciferase, 10K MLSCN set (AID 602276).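 Note: firefly luciferase from ISG56 promoter only with Renilla not read in this screen; 0% = Sendai virus plus DMSO and 100% = medium plus DMSO without virus.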 As to conditions: HEK293 RL24 IRF3 luciferase reporter, at 10 µM, stronger effect = higher value.
Assay [8] in a line: inhibitors of poly I:C-induced TLR3 signaling, primary screen, cell-based, poly I:C stimulus, luciferase, 10K MLSCN set (AID 602277;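 active = inhibition of the reporter signal at or above 50%; inactive = inhibition below 50%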). As to conditions: HEK293-TLR3 RL24 IRF3 luciferase reporter, at 10 µM, stronger effect = higher value. A general note: Reporter assays use an easily measured gene product as a stand-in for the process of interest.

Chain of Alpha-2C adrenergic receptor (Homo sapiens) (P18825 whole entry, looked up): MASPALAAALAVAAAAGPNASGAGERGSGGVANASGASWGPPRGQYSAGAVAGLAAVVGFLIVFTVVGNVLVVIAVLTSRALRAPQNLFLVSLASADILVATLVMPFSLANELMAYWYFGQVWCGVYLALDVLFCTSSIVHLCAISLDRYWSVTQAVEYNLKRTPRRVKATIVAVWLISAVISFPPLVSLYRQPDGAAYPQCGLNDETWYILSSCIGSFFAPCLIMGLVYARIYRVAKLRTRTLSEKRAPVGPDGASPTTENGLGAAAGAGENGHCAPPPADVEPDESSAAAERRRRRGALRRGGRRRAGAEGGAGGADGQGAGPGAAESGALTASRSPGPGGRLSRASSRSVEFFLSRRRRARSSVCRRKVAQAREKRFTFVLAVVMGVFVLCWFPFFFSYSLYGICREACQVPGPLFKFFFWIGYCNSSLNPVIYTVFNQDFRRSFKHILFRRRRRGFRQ
Chain of Voltage-gated potassium channel subunit beta-2 (Rattus norvegicus) (P62483 whole entry, looked up): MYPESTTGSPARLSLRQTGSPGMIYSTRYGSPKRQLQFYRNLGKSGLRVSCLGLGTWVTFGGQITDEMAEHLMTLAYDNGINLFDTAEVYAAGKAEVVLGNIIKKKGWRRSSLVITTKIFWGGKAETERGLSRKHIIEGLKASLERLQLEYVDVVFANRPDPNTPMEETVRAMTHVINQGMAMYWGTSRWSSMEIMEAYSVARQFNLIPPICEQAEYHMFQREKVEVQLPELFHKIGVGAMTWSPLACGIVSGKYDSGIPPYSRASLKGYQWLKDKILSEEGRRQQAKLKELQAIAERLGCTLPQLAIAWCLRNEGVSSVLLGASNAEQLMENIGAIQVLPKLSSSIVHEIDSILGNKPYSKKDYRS

As to `COc1ccccc1CNS(=O)(=O)c1ccc(NC(C)=O)cc1`, in assay [1], the cell count is 601. The inhibition in assay [1] is 8.1% (inactive); in assay [3], -57.3% (inactive); in assay [7], 6.03% (inactive); in assay [8], 6.94% (inactive). Besides, the inhibition of aggregation in assay [2] was -1.3% (inactive). Besides, the values for the nuclei count in assay [2] and in assay [3] were 110% and 109%, respectively. In addition, the fluorescence slope in assay [4] is -0.411 (inactive). Further, the NADPH fluorescence slope in assay [5] was -4.2e-05 (inactive). The slope in assay [6] is 0.00719 (inactive).

Take `O=C(c1cccnc1)N1CCc2ccccc21`: the cell count in assay [1] stood at 414. Moreover, the inhibition in assay [1] is 3% (inactive); in assay [3], 24.6% (inactive); in assay [7] it was 10% (inactive); in assay [8], 43.9% (inactive). Besides, the inhibition of aggregation in assay [2] was 1.6% (inactive). For the same molecule, the nuclei count in assay [2] came out at 108%; in assay [3], 95.4%. In addition, the fluorescence slope in assay [4] is -0.468 (inactive). Moreover, the NADPH fluorescence slope in assay [5] is 1.9e-05 (inactive). In assay [6], the slope is 0.00635 (inactive).

For `CC1(C)NC(=O)N(CCOc2cccc(Cl)c2Cl)C1=O`, the cell count in assay [1] was found to be 411. Also, the inhibition was -1.1% (inactive) in assay [1], -35.1% (inactive) in assay [3], 16.8% (inactive) in assay [7] and 18.5% (inactive) in assay [8]. For the same molecule, the inhibition of aggregation in assay [2] is 1.3% (inactive). Also, the nuclei count in assay [2] turned out to be 98%; in assay [3], 92.1%. For the same molecule, the fluorescence slope in assay [4] is -0.338 (inactive). In assay [5], the NADPH fluorescence slope is -6.5e-06 (inactive). Further, the slope in assay [6] was 0.00521 (inactive).

For `O=C(C1CCN(C2CC(=O)N(c3ccc(F)cc3)C2=O)CC1)N1CCOCC1` (centres undefined), the cell count in assay [1] stood at 326. For the same molecule, the inhibition is 6.1% (inactive) in assay [1], 12.7% (inactive) in assay [3], 7.33% (inactive) in assay [7] and 13% (inactive) in assay [8]. For the same molecule, in assay [2], the inhibition of aggregation is 19.1% (inactive). The figures for the nuclei count in assay [2] and in assay [3] were 79.5% and 75.9%, respectively. Moreover, the fluorescence slope in assay [4] is -0.512 (inactive). Also, the NADPH fluorescence slope in assay [5] is -2.5e-05 (inactive). The slope in assay [6] is 0.00647 (inactive).

Consider `CCC1CCCCN1CCNS(=O)(=O)c1ccc2c(c1)oc(=O)n2C` (centres undefined), for which the cell count in assay [1] came out at 809. Moreover, the inhibition is 1.8% (inactive) in assay [1], -92.7% (inactive) in assay [3], 14.3% (inactive) in assay [7] and 39.8% (inactive) in assay [8]. Besides, the inhibition of aggregation in assay [2] was 19.9% (inactive). Besides, the nuclei count in assay [2] worked out at 97.2%; in assay [3], 116%. Further, the fluorescence slope in assay [4] is -0.581 (inactive). The NADPH fluorescence slope in assay [5] is -4.9e-05 (inactive). Also, the slope in assay [6] is 0.00605 (inactive).

For `c1coc(Cn2nnnc2CN2CCN(C3CCCC3)CC2)c1`, in assay [1], the cell count was found to be 530. Besides, the inhibition is -15.6% (inactive) in assay [1], -1.8% (inactive) in assay [3], -7.52% (inactive) in assay [7] and 12.8% (inactive) in assay [8]. Besides, the inhibition of aggregation in assay [2] is -2.8% (inactive). The figures for the nuclei count in assay [2] and in assay [3] were 96.9% and 107%, respectively. In addition, in assay [4], the fluorescence slope is -0.408 (inactive). Besides, the NADPH fluorescence slope in assay [5] was 2.2e-05 (inactive). Besides, in assay [6], the slope is 0.00537 (inactive).

Consider `COc1cccc(Cn2c(-c3nonc3N)nc3ccccc32)c1`, for which the cell count in assay [1] was 306. For the same molecule, the inhibition is -4.8% (inactive) in assay [1], -97% (inactive) in assay [3], 7.76% (inactive) in assay [7] and 57.2% (active) in assay [8]. In addition, the inhibition of aggregation in assay [2] was -97% (inactive). Further, the figures for the nuclei count in assay [2] and in assay [3] were 1.8% and 113%, respectively. For the same molecule, in assay [4], the fluorescence slope is -0.556 (inactive). Also, the NADPH fluorescence slope in assay [5] was -8.2e-05 (inactive). Further, the slope in assay [6] was 0.00614 (inactive).

Consider `CCOc1ccccc1NC(=O)CCSc1nc2n[nH]c(C)c2c(=N)n1-c1ccccc1Cl`, for which the cell count in assay [1] is 621. Also, the inhibition in assay [1] was -10.2% (inactive); in assay [3], 30.1% (inactive); in assay [7] it was 3.64% (inactive); in assay [8], 5.23% (inactive). For the same molecule, in assay [2], the inhibition of aggregation was -22.3% (inactive). The nuclei count in assay [2] turned out to be 77.9%; in assay [3], 62.2%. In assay [4], the fluorescence slope was -0.417 (inactive). Moreover, in assay [5], the NADPH fluorescence slope is -4.1e-05 (inactive). The slope in assay [6] is 0.00336 (inactive).

For `O=C(c1cc2ccccc2oc1=O)N1CCN(c2ccc(N3CCOCC3)nn2)CC1`, the cell count in assay [1] is 490. The inhibition was -6.9% (inactive) in assay [1], -13.6% (inactive) in assay [3], -9.88% (inactive) in assay [7] and 18.4% (inactive) in assay [8]. Moreover, the inhibition of aggregation in assay [2] was 0.1% (inactive). Also, the nuclei count in assay [2] is 104%; in assay [3], 110%. In assay [4], the fluorescence slope is -0.603 (inactive). Moreover, the NADPH fluorescence slope in assay [5] was -1.8e-05 (inactive). The slope in assay [6] is 0.00513 (inactive).

Consider `COc1ccc(OC)c(S(=O)(=O)N2CCC(C(=O)NCc3ccccc3OC)CC2)c1`, for which the cell count in assay [1] was found to be 782. Also, the inhibition was -2.1% (inactive) in assay [1], -74.6% (inactive) in assay [3], 4.82% (inactive) in assay [7] and 13.9% (inactive) in assay [8]. Moreover, the inhibition of aggregation in assay [2] was -13.8% (inactive). Further, the nuclei count in assay [2] stood at 107%; in assay [3], 133%. In addition, the fluorescence slope in assay [4] was -0.517 (inactive). Moreover, the NADPH fluorescence slope in assay [5] is -1.4e-05 (inactive). Further, in assay [6], the slope is 0.00487 (inactive).

Regarding `CCOc1ccccc1C(=O)N1CCN(c2cccc(Cl)c2)CC1`, the cell count in assay [1] was 460. For the same molecule, the inhibition in assay [1] is 24.4% (active); in assay [3], -294% (inactive); in assay [7], 9.54% (inactive); in assay [8], 87.8% (active). For the same molecule, the inhibition of aggregation in assay [2] was -20.9% (inactive). Further, the nuclei count came to 4% in assay [2] and 104% in assay [3]. Also, the fluorescence slope in assay [4] is -0.614 (inactive). In addition, the NADPH fluorescence slope in assay [5] is -5.4e-05 (inactive). Also, in assay [6], the slope is 0.00344 (inactive).

For the molecule `CC1=CCC(C(C)(C)NC(=O)c2ccccc2)C/C1=N\O` (centres undefined), in assay [1], the cell count was determined as 313. Moreover, the inhibition was 2% (inactive) in assay [1], -6.2% (inactive) in assay [3], 17.1% (inactive) in assay [7] and 20.6% (inactive) in assay [8]. Besides, the inhibition of aggregation in assay [2] was -4.5% (inactive). Moreover, the nuclei count in assay [2] came out at 89.1%; in assay [3], 120%. The fluorescence slope in assay [4] is -0.624 (inactive). In addition, in assay [5], the NADPH fluorescence slope is -1.5e-05 (inactive). Further, the slope in assay [6] is 0.00574 (inactive).

As to `CCCOc1ccc(C2C(C(=O)OC)=CN(CCOC)C=C2C(=O)OC)cc1`, in assay [1], the cell count was 356. For the same molecule, the inhibition is -11.3% (inactive) in assay [1], -128% (inactive) in assay [3], 15.3% (inactive) in assay [7] and 27.8% (inactive) in assay [8]. Further, the inhibition of aggregation in assay [2] was -4.7% (inactive). Also, the nuclei count is 116% in assay [2] and 111% in assay [3]. The fluorescence slope in assay [4] is -0.251 (inactive). Moreover, in assay [5], the NADPH fluorescence slope was 1.3e-05 (inactive). Further, the slope in assay [6] is 0.00618 (inactive).

In the case of `CCN1CCN(c2nc3c(c(=O)[nH]c(=O)n3C)n2CCSc2nc3ccccc3s2)CC1`, in assay [1], the cell count is 638. Besides, the inhibition in assay [1] is -11.8% (inactive); in assay [3], -45.2% (inactive); in assay [7], 12.2% (inactive); in assay [8], 23.6% (inactive). Also, the inhibition of aggregation in assay [2] was -2.9% (inactive). Further, the nuclei count in assay [2] is 111%; in assay [3], 113%. Further, the fluorescence slope in assay [4] is -0.431 (inactive). In assay [5], the NADPH fluorescence slope was -2.8e-05 (inactive). The slope in assay [6] was 0.00469 (inactive).

As a reminder, the inhibition is the change of the read-out against control, counted positive when it falls.
